Test results as given in PubChem BioAssay AID631 (The Scripps Research Institute Molecular Screening Center, 2007).
Among all 200,000 compounds or so, about 810 (0.41%) were called active. The list comes from a sample in which actives are over-represented; it also holds similar structures and randomly drawn compounds. Values without a mark were called inactive. Cut-off read from the data, not from the text of the source: active = activation above about 19%; inactive = the rest.

Target: Peroxisome proliferator-activated receptor gamma (Homo sapiens) (UniProt P37231)
Assay: enhancers of SRC-1 binding to PPARgamma – biochemical, primary screen (AID 631);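 note: 0% = DMSO and 100% = reference agonist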
Settings: PPARgamma-SRC-1 coactivator recruitment biochemical assay; at 8 µM; stronger effect = higher value

Sequence of Peroxisome proliferator-activated receptor gamma (Homo sapiens) (P37231 whole entry, looked up): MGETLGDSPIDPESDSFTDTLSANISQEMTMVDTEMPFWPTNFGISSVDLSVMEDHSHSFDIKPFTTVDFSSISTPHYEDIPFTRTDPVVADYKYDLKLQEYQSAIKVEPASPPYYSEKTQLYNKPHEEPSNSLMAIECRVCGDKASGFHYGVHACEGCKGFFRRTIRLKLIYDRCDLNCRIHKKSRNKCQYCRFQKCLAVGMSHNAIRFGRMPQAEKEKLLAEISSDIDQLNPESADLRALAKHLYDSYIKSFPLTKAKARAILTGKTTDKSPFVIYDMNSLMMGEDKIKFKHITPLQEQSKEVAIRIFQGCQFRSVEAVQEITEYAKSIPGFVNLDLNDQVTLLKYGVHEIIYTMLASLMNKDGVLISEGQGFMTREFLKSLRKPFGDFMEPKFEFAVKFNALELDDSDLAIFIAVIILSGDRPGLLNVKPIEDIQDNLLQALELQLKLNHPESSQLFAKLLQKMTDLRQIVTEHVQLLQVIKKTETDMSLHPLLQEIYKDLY

| SMILES | activation |
| --- | --- |
| CS(=O)(=O)N(CC(=O)NC1CCCC1)Cc1ccc(F)cc1 | 6.9% |
| O=C(NCCOc1ccccc1F)Nc1ccc(Br)cc1 | 3.6% |
| CCc1ccc(-n2c(SCc3cc(=O)n4cc(Br)ccc4n3)nc3[nH]ncc3c2=O)cc1 | 23.4% (active) |
| CCOc1cccc(C(=O)Nc2cccnc2)c1 | 4.5% |
| CCn1ccnc1CN(C)Cc1nc(-c2ccc3c(c2)OCO3)no1 | 3.8% |
| CC(=O)c1sc2nc(SCC(=O)N3CCCCC3)[nH]c(=O)c2c1C | 19.1% (active) |
| O=C(Nc1nnc(Cc2ccc(Cl)cc2)s1)c1cccnc1 | 0% |
| Cc1ccc(NC(=O)CSCC(=O)NC2CCCCC2)cc1 | 6.7% |
| CCS(=O)(=O)Nc1cc(C(=O)OC)ccc1C(=O)OC | 7% |
| COc1ccc(/C=C/C2=CC(C)(C)NC(=S)N2)c(OC)c1 | -5.6% |
| CC(C)C(NC(=O)C1CCC(C(C)(C)C)CC1)C(=O)NCCCN1CCCCC1 (configuration not stated) | 13.2% |
| CCn1c(=O)cc(SCC(=O)NCc2ccc3c(c2)OCO3)c2ccccc21 | 21.9% (active) |
| O=C(Oc1ccccc1)Oc1ccc2c(c1)oc(=O)c1ccccc12 | 33.7% (active) |
| Cc1ccc(OCC(=O)Nc2ccc(S(=O)(=O)Nc3ccccn3)cc2)cc1 | 2.2% |
| COc1cc(C2C(C(=O)c3ccc(C)o3)=C(O)C(=O)N2CCc2ccccc2)ccc1O (configuration not stated) | 4.9% |
| Cc1ccsc1C1C(C#N)=C(N)OC2=C1C(=O)CC(C)(C)C2 (configuration not stated) | 11.2% |
| C/C(=N\Nc1nc(N2CCOCC2)nc(N2CCOCC2)n1)c1ccc([N+](=O)[O-])cc1 | 1.7% |
| CNS(=O)(=O)c1ccc(N2CCCC2=O)c([N+](=O)[O-])c1 | -1.5% |
| COc1cc(CNC2CCCC2)c(Br)cc1OCc1ccccc1 | 1.4% |
| CC(=O)c1ccc(S(=O)(=O)N2CCN(c3nc4c(C)c(C)ccc4cc3C#N)CC2)cc1 | 27.9% (active) |
| CC(C)N(Cc1ccccc1)C(=S)Nc1ccc(OC(F)F)cc1 | -4.1% |

| SMILES | activation |
| --- | --- |
| CCN(CC)CCCNC(=O)c1cc(-c2cccc(Cl)c2)on1 | 3.6% |
| c1csc(-c2nnc(COc3ccc4c(c3)OCO4)o2)c1 | 0.1% |
| Cc1ccc(NS(=O)(=O)c2cccs2)cc1S(=O)(=O)N1CCCCCC1 | 27.9% (active) |
| CCOC(=O)c1c(N)nn(C(=O)c2ccccc2)c1-c1ccccc1 | 3% |
| O=C1CCC(=O)N1c1ccc(NCCc2ccccc2F)c([N+](=O)[O-])c1 | 9% |
| O=C(/C=C/c1cnc2ccccc2n1)NC1CCCCCC1 | -0.4% |
| CNC(=O)c1[nH]cnc1C(=O)N[C@@H](CC(C)C)C(=O)OC(C)(C)C | 5.5% |
| Cc1n[nH]c(=O)nc1N/N=C/c1cccs1 | 22.1% (active) |
| Cn1c(-c2sccc2OCc2cccc(C(F)(F)F)c2)n[nH]c1=S | 2.2% |
| CC(Sc1cccc[n+]1[O-])C(=O)Nc1cccc(S(=O)(=O)N2CCOCC2)c1 (configuration not stated) | -5.3% |
| COc1ccc(NC(=O)c2ccccc2CC[N+](=O)[O-])cc1 | 3.6% |
| OCC1(CCc2ccccc2)CCN(Cc2ccc3nsnc3c2)CC1 | 35.7% (active) |
| Cc1cc(C)c2cc(CN(Cc3nnnn3Cc3ccc(F)cc3)C3CCCC3)c(=O)[nH]c2c1 | 2.6% |
| Cc1ccc(-c2csc(SCC(=O)Nc3cc(C)on3)n2)cc1 | -4% |
| COc1cc2c(cc1OC)C(=O)NCC(C)(C)O2 | 9.4% |
| Cc1cccc(OCc2ccc(C(=O)Nc3ccc(F)cc3)cc2)c1 | 8.1% |
| CCOC(=O)N1CCC(NC(=O)COc2cc(=O)n(C)c3ccccc23)CC1 | -0.7% |
| C=C(C)CNC(=S)N/N=C/c1ccccc1OCC(=O)O | 4.6% |
| CCc1nnc(NC(=O)c2cccs2)s1 | 1.3% |
| O=C1CCCN1CCCNC(=S)Nc1ccc(F)c(Cl)c1 | -5.5% |
| O=C(Cc1cc(=O)[nH][nH]1)N/N=C/c1ccccc1[N+](=O)[O-] | 1.6% |

| SMILES | activation |
| --- | --- |
| O=c1c2ccccc2c(-c2ccccc2)nn1Cc1ccccc1 | 1% |
| COCCN(C(=O)c1ccccc1F)c1c(N)n(Cc2ccccc2)c(=O)[nH]c1=O | -2.5% |
| CCn1c(=O)cc(SCC(=O)NCCC2=CCCCC2)c2ccccc21 | 13.8% |
| CCOC(=O)Cc1csc(SCC(=O)NC(C)C23CC4CC(CC(C4)C2)C3)n1 (configuration not stated) | -9% |
| CSCCC(=O)N1CCCC(CNC(=O)c2ccccc2Cl)C1 (configuration not stated) | 6% |
| COc1cc(C2C(C(=O)c3ccc(C)o3)=C(O)C(=O)N2Cc2cccnc2)ccc1O (configuration not stated) | -0.3% |
| CCOC(=O)CNC(=O)N1c2ccccc2Sc2ccccc21 | 8.4% |
| COc1ccc(Nc2nc(=O)[nH]nc2C)cc1 | 5.2% |
| COc1cccc(NC(=S)NC(=O)c2c(Cl)c(C)nn2C)c1 | 30.8% (active) |
| CC(=O)n1c(C=Nc2ccccc2)c(O)c2ccccc21 | 22.7% (active) |
| CCOC(=O)Cc1cc(=O)[nH]c(=O)[nH]1 | 1.2% |
| CCN(CC)c1ccc(C(=O)N/N=C(\C)c2cccc(OC)c2)cc1 | 9.4% |
| Cc1cnc(C(=O)N2CCCC(C(=O)c3ccc(C(F)(F)F)cc3)C2)cn1 (configuration not stated) | 5.6% |
| CCN(CCCNC(=O)CSc1cc(=O)n(C)c2cc(Cl)ccc12)Cc1ccccc1 | 55.4% (active) |
| CC(=O)c1ccc(-n2nnnc2SCC(=O)N2CCN(C(=O)c3ccco3)CC2)cc1 | 0.3% |
| O=C(C1CCN(S(=O)(=O)c2cccs2)CC1)N1CCCCCC1 | -1.2% |
| COc1ccc(C2/C(=C(/O)c3ccccc3)C(=O)C(=O)N2c2ncccn2)cc1OC (configuration not stated) | 8.9% |
| CCn1c(CNC(=O)c2ccco2)nnc1SCC(=O)Nc1cccc(F)c1 | 1.6% |
| CC/C(=N\NC(=O)c1ccccc1Cl)c1ccc(Br)s1 | 4.2% |
| COC(=O)c1cccnc1NC(=S)NC(C)C | 5.1% |
